Records with an inconclusive call do not appear. Entries that show only a call come without a potency. Unmarked numbers belong to inactive results. Calls of active or inactive are those of the source. Calls follow the shape of the dose curve; as a rule, active = well fitted inhibition curve with a large enough effect; inconclusive = small, poorly fitted or top-dose-only effect; inactive = flat fitted curve, though single readings scatter.
Experiment: P-glycoprotein substrates identified in KB-8-5-11 adenocarcinoma cell line, qHTS therapeutic library screen (AID 1346987); also: nearly all actives have a fitted effect of over 65% in size
Settings: KB-8-5-11 (P-gp overexpressing) viability, CellTiter-Glo, 72 h; series mostly up to 44.5 µM
Summary of the method: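 Luminescence from CellTiter-Glo, read 5 min after addition, quantified survival of KB-8-5-11 (P-gp-overexpressing) cells exposed to compounds for 72 h. AC50 was derived from concentration-response curves.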
Potency is read from the fitted curve at half-maximal effect.

Row | SMILES | Potency | activity change, negative = cytotoxicity
1 | O=C(Nc1cccc(C(F)(F)F)c1)c1cc(Br)cc(Br)c1O | 1.3 µM (active) | –
2 | O=C(O)C[C@H]1CCC(=O)[C@@H]1C/C=C\CCOC1OC(CO)C(O)C(O)C1O (some centres undefined) | inactive | –
3 | COc1cc(/C=C/C(=O)OC(C)(C)C(OC2OC(CO)C(O)C(O)C2O)C(=O)OCc2ccc(OC3OC(CO)C(O)C(O)C3O)cc2)ccc1O (centres undefined) | inactive | –
4 | COc1cc(C2Oc3c(OC)cc(CCCO[C@@H]4O[C@H](CO)[C@@H](O)[C@H](O)[C@H]4O)cc3C2CO)ccc1O (some centres undefined) | inactive | –
5 | C=CC1C(O[C@@H]2O[C@H](CO)[C@@H](O)[C@H](O)[C@H]2O)OC=C(C(=O)OC)C1Cc1nccc2c1[nH]c1ccccc12 (some centres undefined) | inactive | –
6 | CC(C)(O)c1ccc2c(c1)C(=O)CC1[C@](C)(CO)CCC[C@]21C (some centres undefined) | inactive | –
7 | Cc1nnc(C(C)C)n1C1CC2CCC(C1)N2CCC(NC(=O)C1CCC(F)(F)CC1)c1ccccc1 (centres undefined) | inactive | –
8 | Cc1cc(O)cc(Oc2cc(C)c(C(=O)O)c(O)c2)c1 | inactive | –
9 | C=CC1(C)CC(OC(=O)C(=C)C(O)COC(C)=O)C(C(=C)C(=O)OC)C(O)C1C(=C)CO (centres undefined) | inactive | –
10 | O=C(O)Cc1nn(Cc2nc3cc(C(F)(F)F)ccc3s2)c(=O)c2nccnc12 | inactive | –
11 | CC(C)=CC/C=C(/C)[C@H]1CC[C@]2(C)[C@@H]1[C@H](O)CC1[C@@]3(C)CC[C@H](O)C(C)(C)[C@@H]3[C@@H](O[C@@H]3O[C@H](CO)[C@@H](O)[C@H](O)[C@H]3O[C@@H]3O[C@@H](C)[C@H](O)[C@@H](O)[C@H]3O)C[C@]12C (some centres undefined) | inactive | –
12 | C=C[C@@]1(C)CC(=O)C2[C@](C)(O1)[C@@H](OC(C)=O)[C@@H](O)[C@H]1C(C)(C)CCC[C@]21C (some centres undefined) | – | 9.24% [at 9.29 µM]
13 | CCC(NC(=O)CC(NC(=O)C(CO)NC(=O)C(CC)NC(=O)c1ccc[nH]1)c1ccccc1)C(=O)O (centres undefined) | inactive | –
14 | COc1cc(NC(=O)c2ccccn2)ccc1Cl | inactive | –
15 | CC(Oc1ccccc1)C(=O)N[C@@H]1C(=O)N2[C@@H]1SC(C)(C)[C@@H]2C(=O)O (some centres undefined) | inactive | –
16 | C[C@@H](Nc1cc(NS(=O)(=O)N2CCC2)nc(SCc2cccc(F)c2F)n1)[C@@H](O)CO | inactive | –
17 | CC(C)(C)NC(=O)[C@@H]1C[C@@H]2CCCC[C@@H]2CN1C[C@@H](O)[C@H](Cc1ccccc1)NC(=O)[C@H](CC(N)=O)NC(=O)c1ccc2ccccc2n1 | inactive | –
18 | CCCC(=O)O[C@]1(C(=O)CCl)[C@H](C)C[C@@H]2[C@H]3CCC4=CC(=O)C=C[C@]4(C)[C@@]3(F)C(=O)C[C@@]21C | 13 µM (active) | –
19 | CO[C@@H]1[C@@H](O[C@@H]2O[C@H](C)[C@@H](O[C@H]3C[C@@](C)(O)[C@@H](OC(=O)CC(C)C)[C@H](C)O3)[C@H](N(C)C)[C@H]2O)[C@@H](CC=O)C[C@@H](C)C(=O)/C=C/C2OC2C[C@@H](C)OC(=O)C[C@H]1OC(C)=O (some centres undefined) | inactive | –
20 | CC(C)N(C[C@H]1O[C@@H](n2cnc3c(N)ncnc32)[C@H](O)[C@@H]1O)C1CC(CCc2nc3ccc(C(C)(C)C)cc3[nH]2)C1 (some centres undefined) | inactive | –
21 | COC(=O)C[C@@H]1C(C(=O)O)=CO[C@@H](O[C@@H]2O[C@H](CO)[C@@H](O)[C@H](O)[C@H]2O)/C1=C\COC(=O)/C=C\c1ccccc1 | inactive | –
22 | CCCCCCCC(=O)O | inactive | –
23 | Cc1cc(C)c(S(=O)(=O)N(Cc2ccc(-c3cccc(S(C)(=O)=O)c3)cc2)Cc2ccc(C(F)(F)F)o2)c(C)c1 | inactive | –
24 | O=C(O)C[C@@H](NC(=O)c1cc(-c2ccc(-c3ccncc3)cc2)cs1)c1ccccc1 | inactive | –
25 | C/C1=C\C[C@H](O[C@@H]2O[C@H](CO)[C@@H](O)[C@H](O)[C@H]2O)/C(C)=C/[C@H]2OC(=O)[C@H](C)[C@@H]2CC1 | inactive | –
26 | C[C@H]1C[C@H]2[C@@H]3CCC4=CC(=O)C=C[C@]4(C)[C@@]3(F)[C@@H](O)C[C@]2(C)[C@@]1(O)C(=O)CO | inactive | –
27 | CCCCCCCCCCCCCC[n+]1ccc(C)cc1 | inactive | –
28 | c1ccc(Cc2ncc3c(n2)CCNCC3)cc1 | inactive | –
29 | CC(=O)N[C@H]1CCN(c2ccc(C3=NOC(CN[S+](=O)([O-])C(C)C)C3)cc2F)C1 (some centres undefined) | inactive | –

Source: PubChem BioAssay (NCATS)
